# Compound activity as filed in PubChem BioAssay.
# Not all results are given here.
# aSyn 5UTR act: Activators working through SNCA 5'UTR binding (MLPCN); alpha-synuclein 5'UTR reporter, activators screen; activity score, % (tested at 7.5 µM), hits read low; 300,000 tested, 7.1% active; AID 1814; in the data active means activity score below about -60%
# Hits are given with their value; - = inactive.
SMILES,aSyn 5UTR act
Cc1ccc2sc(NC(=O)C3CC3)nc2c1C,-73.0
Cc1cccc(-c2noc(-c3ccccc3C(=O)NCc3ccco3)n2)c1,-62
O=[N+]([O-])c1ccc(/C=N/n2cnc3ccccc32)s1,-
O=C(Nc1nc2c(F)cc(F)cc2s1)C1CCN(C(=O)c2ccc(F)cc2)CC1,-162
CS(=O)(=O)c1ccc2nc(NC(=O)Nc3cccc(Cl)c3)sc2c1,-85
Cc1cc(O)c(NC(=O)c2cc([N+](=O)[O-])ccc2Cl)cc1C,-106.4
c1ccc(-c2nc(-c3cccnc3)n[nH]2)cc1,-85
CCC(=O)Nc1ccc(NC(=O)c2ccccn2)cn1,-87.8
Cc1ccc(-c2noc(C3CCCN(C(=O)c4ccccc4)C3)n2)o1 (stereo not drawn),-153.7
C/C(=N/NC(=O)c1ccco1)c1cccc(NC(=O)c2ccc(C)s2)c1,-143.2
Fc1ccc(CSc2nnc(-c3ccco3)o2)cc1,-116.9
c1ccc2oc(-c3ccc4nc[nH]c4c3)nc2c1,-135
CCOc1ccc(-c2csc(NC(=O)c3ccco3)n2)cc1,-125.5
Clc1ccccc1CSc1cc2c(nn1)-c1ccccc1CC2,-132
O=C(CNC(=O)c1ccccc1Cl)OCC(=O)N1CCc2ccccc21,-117
C(=N\Nc1nc2ccccc2[nH]1)/c1ccncc1,-147
CN1CCc2c(sc3c2C(=O)NC(c2cccs2)N3)C1 (stereo not drawn),-103
CCOC(=O)C1=C(N)n2c(s/c(=C\c3ccco3)c2=O)=C(C(=O)OCC)C1c1ccco1 (stereo not drawn),-78.4
CC(=O)c1sc(NC(=O)COc2ccccc2)nc1C,-108.9
COc1ccc(-c2csc(Nc3ccccc3)n2)cc1,-150.4
Cc1ccc(NC(=O)C2C3C=CC4(CN(Cc5cccnc5)C(=O)C24)O3)cc1 (stereo not drawn),-80
Nc1nc2ccccc2n1/N=C/c1ccc2c(c1)OCO2,-192.1
CCN(CC)c1ccc(/C=N/NC(=O)c2nnn(-c3nonc3N)c2C(C)C)c(O)c1,-
O=C(NCCc1c[nH]c2ccccc12)C(=O)Nc1ccccc1,-65
CCOc1ccc(/C=C/C(=O)c2ccccc2)cc1OC,-112
SMILES,aSyn 5UTR act
COc1ccc(/C=N/Nc2ncc(Br)cn2)c(OC)c1,-139
COc1cccc(C(=O)NCCn2ccc3ccccc32)c1,-119
COC(=O)Cn1ncn2c(cc3oc(C)cc32)c1=O,-118.5
Nc1[nH]c(N=NC(=O)c2ccccc2O)c2ccccc12,-150
C/C(=N\NC(=O)c1ccn(C)n1)c1cccc(NC(=O)c2ccc(C)s2)c1,-100.9
BrC(=C\c1ccccc1)/C=N/N1CCN(c2ccccn2)CC1,-70
Nn1c(SCC(=O)Nc2ccc(F)cc2F)nnc1-c1cccnc1,-89
COc1ccccc1C1=NOC(CN2C(=O)c3ccccc3S2(=O)=O)C1 (stereo not drawn),-127
O=C(/C=C1\SC(=O)N(CC(=O)Nc2ccc(F)cc2)C1=O)Nc1ccc(Cl)cc1,-196
COc1ccc2c(c1OC)C(=O)N1c3ccccc3C(=O)N(c3ccccc3F)C21 (stereo not drawn),-
C#CC[N+](C)(C)CCCCCCCCC,-
COc1ccc2nc(NC(=O)CSc3cn[nH]n3)sc2c1,-68
O=C(NCSc1ccccc1)c1ccccc1,-94.0
COc1ccc(NC(=S)Nc2ncccc2C)cc1OC,-107
CC(=O)n1cc(N(C(=O)CCl)c2ccc(C)cc2)c2ccccc21,-
C(=N\n1cnnc1)/c1ccc(OCc2cccc3ccccc23)cc1,-110
Cc1ccc2nc(NC(=S)NC(=O)c3ccco3)sc2c1,-148
COc1ccc(C(=O)/C=C/Nc2cccc(O)c2)cc1,-94
O=S(=O)(/N=C(/Nc1ccccn1)c1ccc(Cl)cc1)c1ccc(Cl)cc1,-91
O=C(CSCc1cccc(F)c1)NCc1ccccc1,-75
CCc1ccc(/C=C2\SC(=S)N(CCCC(=O)Nc3ccc(C(=O)O)cc3)C2=O)cc1,-
COc1ccc(-c2csc(-c3ccccc3)n2)c(OC)c1,-202
Oc1ccccc1-c1cc(-c2cccc(F)c2)n[nH]1,-234
Cn1c(O)c(C=Nc2ccc(Br)cc2)sc1=O,-173
C(=N\Nc1nc2ccccc2[nH]1)/c1c[nH]c2ccccc12,-223.8
SMILES,aSyn 5UTR act
O=C(NCc1ccco1)c1cc2c(s1)CCCCC2,-217.8
CC1=NN(c2cccc(C(=O)O)c2)C(=O)/C1=C\C=C/c1ccccc1,-64
O/N=C/c1cn(-c2ccccc2)nc1-c1ccc2c(c1)OCCO2,-72
C=CCNC(=O)c1ccc2nc(Cc3ccc(OC)cc3)oc2c1,-139.4
O=C(Nc1cccc(-c2cnc3ccccc3n2)c1)c1cccc(NC(=O)c2ccco2)c1,-95.5
CCOc1ccc(C(=O)Nc2ccccc2C(=O)O)cc1,-89
CCOC(=O)C1(Cc2cccc(OC)c2)CCCN(C(=O)c2ccc(OC)o2)C1 (stereo not drawn),-125.8
CCOc1cc(/C=C(\C#N)C(N)=O)ccc1OCc1c(C)no[n+]1[O-],-62.8
Oc1cccc2ccc(/C=C/c3c(F)cccc3Cl)nc12,-114.0
COc1ccc(N2CS(=O)(=O)/C(=C/N(C)C)C2=O)cc1,-93
C=CCNc1nc(-c2ccc([N+](=O)[O-])cc2)cs1,-182.2
N/C(=N\OC(=O)c1ccccc1[N+](=O)[O-])c1ccccn1,-103.8
CC/C(=N\NC(=O)c1csc(C)c1C)c1cccs1,-182
COc1ccc(C)c2sc(=NC(=O)c3cccc(N4C(=O)CCC4=O)c3)n(C)c12,-92.9
Cc1ccsc1C1NC(=O)c2c(sc3c2CCCC3)N1 (stereo not drawn),-218.0
CC1CC1C(=O)Nc1nc2ccc(Cl)cc2s1 (stereo not drawn),-134
CCCOc1ccc(-c2cnc(N)s2)cc1,-157.9
Cc1c(C(=O)N/N=C/C(C)C)[nH]c2c([N+](=O)[O-])cccc12,-
CC1Cc2cc(/C(O)=C3/C(=O)C(=O)N(CC4CCCO4)C3c3ccco3)ccc2O1 (stereo not drawn),-61.6
Cc1ccc2cc(C#N)c(NCc3ccco3)nc2c1,-67
CCc1ccc(OC(=O)Nc2ccccc2)cc1,-159.5
COc1ccc(C(=O)Nc2ccc(Cl)c(Cl)c2)c(OC)n1,-104
c1ccc(Cc2nc(-c3ccccn3)no2)cc1,-98
COc1ccc(-c2nc(N/N=C(\C)c3ccc(O)cc3)c3ccccc3n2)cc1,-91.6
Cn1c(=O)n(/N=C/c2ccccc2)c2ccccc21,-107
SMILES,aSyn 5UTR act
CCOc1ccc(C(=O)N2CCn3c2nc2ccccc23)cc1,-69
O=C(Nc1ccncc1)c1ccc(-c2ccccc2)cc1,-127
Cc1ccc(NC(=S)N/N=C/c2ccc([N+](=O)[O-])s2)cc1,-74
CCOc1ccc(N(CC(=O)Nc2cccc(C)c2)S(C)(=O)=O)cc1,-85.7
COc1ccccc1Nc1nc2c(s1)CCC2,-68
O=C(c1ccccc1)c1cccc(NC(=O)c2ccco2)c1,-120.4
Cc1ccc(NC(=O)C(=O)c2c[nH]c3ccccc23)cc1,-169
Clc1ccc(-c2nnc(-c3cccnc3)o2)cc1,-138.5
O=C(CN(c1ccc(Cl)cc1)S(=O)(=O)c1ccc(Cl)c([N+](=O)[O-])c1)NCCc1ccccc1,-
COc1ccc(/C(C)=N/Nc2nncc3ccccc23)cc1,-113
COc1ccc(N2C(N)=NC(N)=NC2(C)C)cc1,-
COc1ccc(-n2c(/C=C3\C(=O)N(C)c4ccccc43)nc3ccccc3c2=O)cc1,-107
CC(=O)Nc1sc(NC(=O)c2ccc(Cl)cc2)nc1-c1cccs1,-72.9
On1c(-c2ccccc2)nc2ccc(Cl)cc21,-149
O=C(/C=C/c1ccc(Br)cc1)NC(=O)c1ccccc1O,-162
